The source of these data is PubChem BioAssay (NCATS).

Assay [1] in a line: AP1 Signaling Pathway (AID 357). Further: on the % scale 0 is the no-effect control and ±100 the full control effect. To be noted: ME-180 AP-1-bla reporter, EGF-induced, beta-lactamase ratio, 5 h; at 17.2 µM (top of the series) unless noted. In short, it runs like this: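 Read-out was the 460nm/530nm emission ratio (excitation 405nm) after CCF4 loading for 2.5 hours at room temperature. Cells carried an AP-1-driven beta-lactamase reporter, were stimulated with EC50 EGF plus compound for 5 hours, and AC50 values came from titrations.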

A short description of assay [2]: Stat Signaling Pathway (AID 446).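 Further: ME-180 cervical cancer cells given 40 pM IL-6 alongside compound; SIE-controlled beta-lactamase reporter measured as 460/530 nm FRET emission ratio; on the % scale 0 is the no-effect control and ±100 the full control effect.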 To be noted: ME-180 SIE beta-lactamase reporter, IL-6 stimulated, 5 h. In short, it runs like this:
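ME-180 cells carrying a SIE-driven beta-lactamase reporter are stimulated with 40 pM IL-6 for 5 h at 37C in the presence of compound. The 460/530 nm FRET substrate ratio is read after 2.5 h at RT. Data are normalised to 300 pM IL-6 and to 125 nM JAK inhibitor controls.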

Assay [3] addresses Glucocorticoid receptor (Homo sapiens) (UniProt P04150). Description: GR-GFP Redistribution (AID 450;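 active means compounds whose dose series gives a full or clear partial fitted curve of increased nuclear translocation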; further: potency means the concentration at half of the fitted maximal effect).
A short description of assay [4]: qHTS Assay for Identification of Small Molecule Agonists for Hypoxia Response Element Signaling Pathway (AID 914; active means well fitted activation curve with a large enough effect in the signal ratio, with a control signal flat, not every such curve was filed as active; the % refers to the signal ratio; further: potency means the concentration at half of the fitted maximal effect; on activation: % of control where 0% means no effect). To be noted: ME-180 HRE-bla reporter, beta-lactamase ratio, CoCl2, 17 h; activation: active compounds read high. An outline of the steps: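 Reporter activity (beta-lactamase, CCF4 460nm/530nm ratio) in HRE-bla ME-180 cells is recorded after 17 h compound exposure with EC50 CoCl2 at 37 degrees Celsius. AC50 values come from titration data.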
On the technique in general: qHTS replaces the single test concentration by a dilution series.

Assay [5] addresses Cytochrome P450 1A2 (Homo sapiens) (UniProt P05177). Description: p450-cyp1a2 (AID 410; calls by dose curve; further: potency means the concentration at half of the fitted maximal effect). An outline of the steps: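 Luminescent readout of luciferin formed from Luciferin-ME by human CYP1A2; data normalized against complete inhibition by 57 uM furafylline. Enzyme 20nM, substrate 100uM at Km, 100mM KPO4 buffer, 60 min reaction at room temperature.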
Assay [6] in a line: NFAT Signaling Pathway (AID 444).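 Further: carbachol stimulus at about its EC50 of 1 µM final; on the % scale 0 is the no-effect control and ±100 the full control effect.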 To be noted: Jurkat NFAT-bla M1, carbachol, beta-lactamase ratio, 5 h; at 17.2 µM (top of the series) unless noted. In short, it runs like this:
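Jurkat cells with NFAT-driven β-lactamase reporter and co-expressed M1 receptor, stimulated with carbachol (final 1 uM, ~EC50), compound titration, 5 h at 37 °C. CCF4 loaded 1 h at RT; 460/530 nm ratio gave %activity and AC50.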

The target of assay [7] is Mitogen-activated protein kinase 10 (Mus musculus) (UniProt Q61831). The experiment in a line: JNK3 AlphaScreen Assay (AID 530).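 Further: kinase came from lysate of stimulated human HepG2 cells; signal reports phosphorylation of biotinylated GST-cJun 1-79 at Ser73 with 10 µM ATP; on the % scale 0 is the no-effect control and ±100 the full control effect.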 In short, it runs like this:
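Pre-activated (IL-1β/TNFα) JNK3 in HepG2 lysates phosphorylates biotin-GST-cJun(1-79), 10 uM ATP; anti-phospho-cJun(Ser73) AlphaScreen read at room temperature, pH 7.6 Tris buffer. Compounds pre-incubated 15 min as titrations.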
For orientation: Alpha assays give light when donor and acceptor beads are brought close together.

Assay [8] has as its target 3',5'-cyclic-AMP phosphodiesterase 4B (Homo sapiens) (UniProt Q07343). Description: qHTS Assay for Inhibitors of PDE-IV (AID 607; active means well fitted activation curve with a large enough effect in the main read-out, with a control signal flat, not every such curve was filed as active; further: % of control where 0% means no effect). An outline of the steps: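 HEK293 ACTOne cells with CNG channel (1000/well), endogenous PDE4; membrane potential dye, compounds up to 22.9 uM final. Fluorescence Ex 535/Em 590; RO 20-1724 (100 uM final) as reference.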
Assay [9] deals with Guanine nucleotide-binding protein G(i) subunit alpha-1 (Homo sapiens) (UniProt P63096). The experiment in a line: qHTS Assay for Inhibitors of RGS12 GoLoco Motif Activity (Green Fluorophore) (AID 879; active means well fitted curve in the direction sought with a large enough effect; an effect the other way counts as inactive or inconclusive;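 further: 0% = labeled peptide with Gαi1 and full inhibition = labeled peptide alone without protein; negative values mean loss of peptide binding seen as reduced polarization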). In short, it runs like this:
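Fluorescence polarization assay: 50 nM Gαi1 with 10 nM FITC-labeled RGS12 GoLoco peptide in 10 mM Tris pH 7.5, 150 mM NaCl, 0.1 mM GDP, 0.05% NP40, 10 min at room temperature with compound.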

The target of assay [10] is Cytochrome P450 2C9 (Homo sapiens) (UniProt P11712). The experiment in a line: qHTS Assay for Inhibitors and Substrates of Cytochrome P450 2C9 (AID 883; active means well fitted curve in the direction sought with a large enough effect; an effect the other way counts as inactive or inconclusive; further: potency means the concentration at half of the fitted maximal effect; nearly all actives have a fitted effect of over 60% in size). An outline of the steps:
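Human CYP2C9 (10nM) with Luciferin-H at 100uM (its KM) in 25mM KPO4; compound preincubated 10 min at 37C, then NADPH regeneration for 60 min at 37C. Luciferin read by luminescence after detection reagent; normalized to 57uM sulphaphenazole as full inhibition.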

Assay [11] concerns the target Cytochrome P450 3A4 (Homo sapiens) (UniProt P08684). Description: qHTS Assay for Activators of Cytochrome P450 3A4 (AID 885; active means well fitted curve in the direction sought with a large enough effect; an effect the other way counts as inactive or inconclusive; further: nearly all actives have a fitted effect of over 65% in size). In short, it runs like this: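 Human CYP3A4 (20 nM) with Luciferin-PPXE at 25 uM (its KM) in 200 mM KPO4; 10 min compound preincubation, then NADPH regeneration and 60 min reaction at RT. Luciferin read by luminescence; normalized to 57 uM ketoconazole full inhibition.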

A short description of assay [12]: qHTS Assay for Identification of Small Molecule Antagonists for NFkB Signaling Pathway (AID 895; active means well fitted inhibition curve with a large enough effect in the signal ratio, with a control signal flat, not every such curve was filed as active; the % refers to the signal ratio; further: on the % scale 0 is the no-effect control and ±100 the full control effect). An outline of the steps: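 ME-180 NFkB-bla cells (beta-lactamase under NFkB response element), plated overnight, treated with compound then 10 pM TNF alpha (about EC50) for 5 hrs at 37 C. LiveBLAzer FRET read at 460/530 nm emission, 405 nm excitation.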
Assay [13] addresses Muscarinic acetylcholine receptor M1 (Rattus norvegicus) (UniProt P08482). The experiment in a line: qHTS Assay for Antagonists of Acetylcholine Muscarinic M1 Receptor: Measurement of IP-One Response (AID 944; active means well fitted curve in the direction sought with a large enough effect; an effect the other way counts as inactive or inconclusive; further: nearly all actives have a fitted effect of over 75% in size). An outline of the steps:
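M1-CHO (rat), 2000 cells/well, overnight recovery; cpd 10 min; carbachol EC80 (200 nM), 30 min, HEPES buffer + 50 mM LiCl pH 7.4; IP-One HTRF, Ex 337, Em 620/665 nm.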

Assay [14] has as its target Pyruvate kinase (Leishmania mexicana) (UniProt Q27686). The experiment in a line: qHTS Validation Assay for Inhibitors of Leishmania Mexicana Pyruvate Kinase (AID 945; active means well fitted curve in the direction sought with a large enough effect; an effect the other way counts as inactive or inconclusive;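 further: 0% = DMSO only neutral control wells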). In short, it runs like this: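 Mutant LmPYK (E451W), 0.2 nM, plus 0.5 mM PEP and 0.1 mM ADP in 50 mM imidazole pH 7.2 containing 0.01% Tween 20 and 0.05% BSA. Incubated 1 h at room temperature; luminescence via PKLight, normalized to DMSO.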

Assay [15] addresses Pyruvate kinase PKM (Homo sapiens) (UniProt P14618). The experiment in a line: qHTS Assay for Activators of Human Muscle Pyruvate Kinase (AID 954; active means well fitted curve in the direction sought with a large enough effect, not every such curve was filed as active;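 further: 0% = uninhibited enzyme and -100% = no enzyme or full thiadiazolimine inhibition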). In short, it runs like this: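 Purified human PKM2 (0.1 nM) with 0.5 mM PEP (Km) and 0.1 mM ADP in 50 mM imidazole pH 7.2, KCl, MgCl2, 1 h at room temperature; ATP formed read by coupled luciferase luminescence. Normalized to no-enzyme/110 uM thiadiazolimine inhibition; 0.3 nM enzyme column for activation.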

Assay [16] concerns the target Alpha-galactosidase A (Homo sapiens) (UniProt P06280). The experiment in a line: Counterscreen for Glucocerebrosidase Inhibitors: qHTS Assay for Human alpha-Galactosidase at pH 4.5 (AID 992; active means well fitted curve in the direction sought with a large enough effect; an effect the other way counts as inactive or inconclusive; further: 0% is about no effect). In short, it runs like this: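 Human enzyme (2 nM) with 80 uM 4-methylumbelliferyl alpha-D-galactopyranoside in 50 mM citric acid, 0.005% Tween-20, pH 4.5, 20 min at room temperature. Compounds 0.7 nM–77 uM; fluorescence Ex 365/Em 440 after pH 10 stop; AC50 from Hill fits.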
(In general: The purpose of a counterscreen is to sort out artefacts and off-target activity.)

The target in assay [17] is alpha-glucosidase (Oryza sativa, rice) (UniProt Q653V4). Description: Counterscreen for Glucocerebrosidase Inhibitors: qHTS Assay for Rice alpha-Glucosidase at pH 5.0 (AID 997; active means well fitted curve in the direction sought with a large enough effect; an effect the other way counts as inactive or inconclusive;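 further: 0% = full activity with enzyme and -100% = basal without enzyme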). In short, it runs like this: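 Rice alpha-glucosidase (4 nM final) with 400 uM 4-methylumbelliferyl-alpha-D-glucopyranoside in citrate buffer pH 5.0, 20 min at room temperature, stopped at pH 10; fluorescence 365/440 nm, compounds 0.7 nM–77 uM, AC50 from Hill fits.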

Assay [18] concerns the target Glucocorticoid receptor (Homo sapiens) (UniProt P04150). Description: GR-EFC Redistribution (AID 451; calls by dose curve; further: potency means the concentration at half of the fitted maximal effect). To be noted: CHO-K1 GR-EFC translocation, beta-gal luminescence, 2 h. An outline of the steps:
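CHO-K1 cells expressing nuclear EA and GR-ED fragments of b-gal; compounds titrated up to 46 uM final, 2 h at 37 C. GR nuclear translocation read as complemented b-gal luminescence after 1 h RT detection.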

The target in assay [19] is Ubiquitin carboxyl-terminal hydrolase 1 (Homo sapiens) (UniProt O94782). The experiment in a line: Inhibitors of USP1/UAF1: Pilot qHTS (AID 504865; active means well fitted curve in the direction sought with a large enough effect; an effect the other way counts as inactive or inconclusive;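 further: rhodamine fluorescence freed from ubiquitin-rhodamine substrate followed over time; top concentration of the series differs between compounds; on the % scale 0 is the no-effect control and ±100 the full control effect; nearly all actives have a fitted effect of over 35% in size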). In short, it runs like this: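 1nM USP1/UAF1 + cpd, 15 min RT; start w/ Ub-Rho 150nM final; kinetic FL 480/540 nm, 6 reads q60 s. Buffer 50mM HEPES pH 7.8, 0.5mM EDTA, 1mM TCEP, 0.01% Tween-20, 0.1 mg/ml BSA.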
In assay [20] the target is Tumor susceptibility gene 101 protein (Homo sapiens) (UniProt Q99816). Description: qHTS Assay for Iinhibitors of HIV-1 Budding by Blocking the Interaction of PTAP/TSG101: Hit Validation (AID 651600; active means well fitted curve in the direction sought with a large enough effect; an effect the other way counts as inactive or inconclusive; further: potency means the concentration at half of the fitted maximal effect; nearly all actives have a fitted effect of over 70% in size). In short, it runs like this:
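Tsg101 binding domain 10 uM + FITC-PTAP peptide 50 nM (final), 10 mM HEPES pH 7.5/0.15 M NaCl/0.01% Tween 20/3 mM EDTA/0.1 mM TCEP; 20 min RT; FP read, FITC filters.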

Where [21] appears, read: at 17.2 µM (top of the series) unless noted.

Structures are written as SMILES. Values without a mark were called inactive. Results filed as inconclusive are left out. Active and inactive are the calls of the source. Unless noted, the call rests on the fitted dose curve; in most records, active means well fitted curve in either direction with a large enough effect (not every such curve was filed as active); inconclusive means small, poorly fitted or top-dose-only effect, or another doubt; inactive means flat fitted curve, though single readings scatter.

Cytochrome P450 1A2 (Homo sapiens), sequence (P05177 whole entry, looked up): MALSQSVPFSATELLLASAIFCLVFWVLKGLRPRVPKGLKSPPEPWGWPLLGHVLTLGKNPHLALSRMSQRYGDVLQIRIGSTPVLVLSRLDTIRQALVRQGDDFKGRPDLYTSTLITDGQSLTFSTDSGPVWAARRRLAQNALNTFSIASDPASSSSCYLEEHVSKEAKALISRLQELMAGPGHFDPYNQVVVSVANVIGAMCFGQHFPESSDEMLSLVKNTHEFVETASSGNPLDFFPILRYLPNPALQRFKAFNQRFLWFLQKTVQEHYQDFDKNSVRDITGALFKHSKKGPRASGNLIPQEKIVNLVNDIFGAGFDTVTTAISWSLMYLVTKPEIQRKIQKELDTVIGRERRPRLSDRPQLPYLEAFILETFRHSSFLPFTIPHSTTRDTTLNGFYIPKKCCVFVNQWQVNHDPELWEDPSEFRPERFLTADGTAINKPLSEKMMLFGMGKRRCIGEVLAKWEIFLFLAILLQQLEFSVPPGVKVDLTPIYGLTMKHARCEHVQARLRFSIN
Glucocorticoid receptor (Homo sapiens), sequence (P04150 whole entry, looked up, the tested form may be a part): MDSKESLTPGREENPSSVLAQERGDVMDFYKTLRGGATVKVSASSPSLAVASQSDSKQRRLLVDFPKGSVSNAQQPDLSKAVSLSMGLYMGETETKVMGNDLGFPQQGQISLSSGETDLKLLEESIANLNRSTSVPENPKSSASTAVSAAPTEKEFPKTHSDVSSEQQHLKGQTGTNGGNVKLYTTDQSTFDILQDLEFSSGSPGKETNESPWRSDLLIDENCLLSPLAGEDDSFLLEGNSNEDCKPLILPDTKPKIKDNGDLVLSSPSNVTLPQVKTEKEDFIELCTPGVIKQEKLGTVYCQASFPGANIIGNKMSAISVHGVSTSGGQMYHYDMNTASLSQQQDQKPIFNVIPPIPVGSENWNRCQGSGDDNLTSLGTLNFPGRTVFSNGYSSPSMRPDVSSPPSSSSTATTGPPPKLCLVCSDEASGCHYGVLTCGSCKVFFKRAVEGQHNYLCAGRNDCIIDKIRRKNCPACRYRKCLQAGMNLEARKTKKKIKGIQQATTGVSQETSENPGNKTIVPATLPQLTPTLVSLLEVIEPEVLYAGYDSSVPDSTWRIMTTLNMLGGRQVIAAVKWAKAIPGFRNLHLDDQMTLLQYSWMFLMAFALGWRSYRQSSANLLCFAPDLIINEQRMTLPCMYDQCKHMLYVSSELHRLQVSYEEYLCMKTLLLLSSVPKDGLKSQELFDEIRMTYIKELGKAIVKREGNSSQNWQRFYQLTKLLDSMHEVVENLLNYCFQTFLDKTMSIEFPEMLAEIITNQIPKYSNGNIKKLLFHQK
3',5'-cyclic-AMP phosphodiesterase 4B (Homo sapiens), sequence (Q07343 whole entry, looked up): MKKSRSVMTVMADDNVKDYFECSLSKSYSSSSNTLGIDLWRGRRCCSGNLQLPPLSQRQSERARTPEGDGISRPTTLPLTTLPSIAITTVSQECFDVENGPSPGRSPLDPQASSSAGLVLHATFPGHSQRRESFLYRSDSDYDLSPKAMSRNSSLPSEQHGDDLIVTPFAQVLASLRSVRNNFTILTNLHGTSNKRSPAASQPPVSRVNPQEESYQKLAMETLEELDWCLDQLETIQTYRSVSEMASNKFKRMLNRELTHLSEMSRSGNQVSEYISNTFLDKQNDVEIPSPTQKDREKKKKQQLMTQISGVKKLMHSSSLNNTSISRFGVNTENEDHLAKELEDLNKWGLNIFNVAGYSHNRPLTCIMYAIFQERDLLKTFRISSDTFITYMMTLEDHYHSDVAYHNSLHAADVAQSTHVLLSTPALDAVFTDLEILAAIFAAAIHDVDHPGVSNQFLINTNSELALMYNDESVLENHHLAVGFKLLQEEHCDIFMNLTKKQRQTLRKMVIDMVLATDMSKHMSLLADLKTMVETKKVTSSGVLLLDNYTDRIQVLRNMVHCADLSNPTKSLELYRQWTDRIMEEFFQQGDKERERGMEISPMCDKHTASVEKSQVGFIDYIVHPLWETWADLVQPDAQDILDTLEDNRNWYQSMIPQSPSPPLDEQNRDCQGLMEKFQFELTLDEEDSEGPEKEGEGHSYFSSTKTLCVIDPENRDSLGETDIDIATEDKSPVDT
Cytochrome P450 2C9 (Homo sapiens), sequence (P11712 whole entry, looked up): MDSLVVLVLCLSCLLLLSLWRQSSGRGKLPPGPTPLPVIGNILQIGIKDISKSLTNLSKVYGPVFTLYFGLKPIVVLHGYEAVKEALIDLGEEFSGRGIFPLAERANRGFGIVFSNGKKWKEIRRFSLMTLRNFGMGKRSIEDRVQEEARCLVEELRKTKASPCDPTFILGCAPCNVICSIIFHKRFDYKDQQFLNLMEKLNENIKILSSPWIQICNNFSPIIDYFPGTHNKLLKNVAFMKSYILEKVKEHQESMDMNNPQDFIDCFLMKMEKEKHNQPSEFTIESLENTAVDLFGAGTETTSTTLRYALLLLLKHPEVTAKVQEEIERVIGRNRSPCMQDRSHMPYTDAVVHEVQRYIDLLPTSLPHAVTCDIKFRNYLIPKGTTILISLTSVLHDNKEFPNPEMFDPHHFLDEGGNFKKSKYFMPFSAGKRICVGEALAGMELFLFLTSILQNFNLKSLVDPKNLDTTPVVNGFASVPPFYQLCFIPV
Tumor susceptibility gene 101 protein (Homo sapiens), sequence (Q99816 whole entry, looked up, the tested form may be a part): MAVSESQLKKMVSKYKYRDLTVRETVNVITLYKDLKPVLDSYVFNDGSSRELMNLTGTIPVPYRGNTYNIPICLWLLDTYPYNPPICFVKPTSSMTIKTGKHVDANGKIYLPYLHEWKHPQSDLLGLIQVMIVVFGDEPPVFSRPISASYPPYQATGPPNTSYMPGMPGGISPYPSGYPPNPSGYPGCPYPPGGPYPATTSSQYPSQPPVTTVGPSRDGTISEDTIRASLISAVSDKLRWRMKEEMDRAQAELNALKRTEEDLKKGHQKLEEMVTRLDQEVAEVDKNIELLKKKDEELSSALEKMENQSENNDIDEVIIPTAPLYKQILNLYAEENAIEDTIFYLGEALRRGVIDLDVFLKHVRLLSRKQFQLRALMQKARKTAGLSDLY
Alpha-galactosidase A (Homo sapiens), sequence (P06280 whole entry, looked up): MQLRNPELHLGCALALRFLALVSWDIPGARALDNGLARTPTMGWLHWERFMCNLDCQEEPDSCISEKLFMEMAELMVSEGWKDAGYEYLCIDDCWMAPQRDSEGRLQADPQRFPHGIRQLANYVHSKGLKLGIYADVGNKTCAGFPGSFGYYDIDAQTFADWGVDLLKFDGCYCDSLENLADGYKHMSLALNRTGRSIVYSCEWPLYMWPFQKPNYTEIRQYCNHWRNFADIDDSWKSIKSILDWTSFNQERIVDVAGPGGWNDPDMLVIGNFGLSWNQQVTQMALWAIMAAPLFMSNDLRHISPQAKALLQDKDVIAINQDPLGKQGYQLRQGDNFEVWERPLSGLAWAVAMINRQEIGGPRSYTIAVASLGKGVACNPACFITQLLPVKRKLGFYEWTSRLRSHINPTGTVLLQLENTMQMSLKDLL
Guanine nucleotide-binding protein G(i) subunit alpha-1 (Homo sapiens), sequence (P63096 whole entry, looked up): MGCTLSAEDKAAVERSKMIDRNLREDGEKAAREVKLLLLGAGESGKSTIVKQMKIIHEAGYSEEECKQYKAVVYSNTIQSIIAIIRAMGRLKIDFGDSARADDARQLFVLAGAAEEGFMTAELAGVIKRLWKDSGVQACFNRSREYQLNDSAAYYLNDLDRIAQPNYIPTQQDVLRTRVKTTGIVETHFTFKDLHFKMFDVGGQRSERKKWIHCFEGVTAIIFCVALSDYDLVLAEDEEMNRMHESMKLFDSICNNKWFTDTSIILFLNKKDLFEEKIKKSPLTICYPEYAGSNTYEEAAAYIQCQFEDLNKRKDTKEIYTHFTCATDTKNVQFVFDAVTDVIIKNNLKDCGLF
Cytochrome P450 3A4 (Homo sapiens), sequence (P08684 whole entry, looked up): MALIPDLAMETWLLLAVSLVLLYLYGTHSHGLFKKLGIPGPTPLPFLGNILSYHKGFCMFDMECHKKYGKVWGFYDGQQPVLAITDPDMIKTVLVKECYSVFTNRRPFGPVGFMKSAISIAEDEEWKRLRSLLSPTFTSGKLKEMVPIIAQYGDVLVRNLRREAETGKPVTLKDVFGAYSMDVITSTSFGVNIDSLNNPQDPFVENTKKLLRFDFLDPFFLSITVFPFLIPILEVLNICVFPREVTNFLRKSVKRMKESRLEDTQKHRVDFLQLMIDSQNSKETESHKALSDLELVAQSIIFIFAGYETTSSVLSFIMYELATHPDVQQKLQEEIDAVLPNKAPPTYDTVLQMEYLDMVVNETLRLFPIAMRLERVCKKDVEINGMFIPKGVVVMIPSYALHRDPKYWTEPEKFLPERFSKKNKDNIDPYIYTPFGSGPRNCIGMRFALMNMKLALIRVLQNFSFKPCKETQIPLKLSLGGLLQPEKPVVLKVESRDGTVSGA
Ubiquitin carboxyl-terminal hydrolase 1 (Homo sapiens), sequence (O94782 whole entry, looked up): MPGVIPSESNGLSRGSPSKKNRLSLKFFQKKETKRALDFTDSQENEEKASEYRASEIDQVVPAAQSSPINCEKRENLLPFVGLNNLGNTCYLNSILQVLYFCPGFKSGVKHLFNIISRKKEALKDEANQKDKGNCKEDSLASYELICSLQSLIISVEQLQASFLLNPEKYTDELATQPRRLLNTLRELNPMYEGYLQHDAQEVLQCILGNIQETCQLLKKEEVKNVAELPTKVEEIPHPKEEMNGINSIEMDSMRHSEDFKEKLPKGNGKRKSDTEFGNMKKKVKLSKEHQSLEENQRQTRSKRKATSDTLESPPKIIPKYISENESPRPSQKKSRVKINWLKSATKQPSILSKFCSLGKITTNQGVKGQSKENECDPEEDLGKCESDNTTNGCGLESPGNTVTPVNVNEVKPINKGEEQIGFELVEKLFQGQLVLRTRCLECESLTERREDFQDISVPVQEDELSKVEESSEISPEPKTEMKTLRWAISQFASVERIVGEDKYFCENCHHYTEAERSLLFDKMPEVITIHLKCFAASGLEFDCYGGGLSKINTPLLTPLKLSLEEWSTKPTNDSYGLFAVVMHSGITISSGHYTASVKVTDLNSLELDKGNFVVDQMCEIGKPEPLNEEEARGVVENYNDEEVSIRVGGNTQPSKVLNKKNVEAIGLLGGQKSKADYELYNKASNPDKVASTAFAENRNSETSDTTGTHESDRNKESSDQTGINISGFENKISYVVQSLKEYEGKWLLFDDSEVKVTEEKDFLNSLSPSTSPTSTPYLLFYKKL

Regarding `CCC1(C)Cc2c(sc3c2c(=O)n(C)c2nnc(SCc4ccc5c(c4)OCO5)n32)CO1` (configuration not stated), in assay [1], the activity change, negative = inhibition was 11.8%. In assay [2] (setting [21]), the activity, negative = inhibition was -3.34%. Also, the Potency in [3] was > 20.6 µM. The activation in [4] was -18.9%.

As for `N#C/C(C(=O)NCc1ccco1)=C1/SC(Cc2ccc(Cl)cc2)C(=O)N1c1ccccc1` (configuration not stated), the activity change, negative = inhibition in assay [1] was -16.2%. For the same compound, in assay [3], the Potency was > 20.6 µM.

On to `CN1CCc2c(sc3c2c(=O)n(-c2ccccc2)c2nnc(SCc4ccccc4)n32)C1`, for which, in assay [1], the activity change, negative = inhibition was -13.6%. Further, the Potency in assay [3] was > 20.6 µM.

On to `COc1cccc(-c2nc(NCC3CCCO3)c3ccccc3n2)c1O` (configuration not stated), for which the activity change, negative = inhibition in assay [1] was -22.6%. In [3], the Potency is > 20.6 µM.

With `CC(C)OCCCn1c(=N)c(C(N)=S)cc2c(=O)n3ccccc3nc21`, in [1], the activity change, negative = inhibition was -4.52%. Moreover, the activity, negative = inhibition in assay [2] (setting [21]) is -1.51%. In addition, the Potency in assay [3] was > 20.6 µM. The activation in assay [4] is 13.6%.

Regarding `CN1CCc2nc(SCC(=O)Nc3ccc(Cl)cc3)c(C#N)cc2C1`, the activity change, negative = inhibition in assay [1] was 5.33%. The Potency in [3] is > 20.6 µM.

`N#CC1=C(SCC(=O)c2ccc(Br)cc2)NC2=C(C(=O)CCC2)C1c1ccco1` (configuration not stated): the activity change, negative = inhibition in assay [1] is -81.5% (active). In addition, the Potency in [3] was > 20.6 µM.

Turning to `CCNC(=O)c1cc2c(=O)n3cccc(C)c3nc2n(CCc2ccccc2)c1=N`, in assay [1], the activity change, negative = inhibition was 20.4%. Moreover, the Potency is > 20.6 µM in assay [3] and 10 µM (active) in [4].

As for `CC1CCN(c2oc(-c3ccccc3Cl)nc2C#N)CC1`, the activity change, negative = inhibition in assay [1] was -14%. For the same compound, the Potency in assay [3] was > 20.6 µM.

As for `Oc1ccccc1-c1nc(NCc2ccco2)c2ccccc2n1`, in assay [1], the activity change, negative = inhibition is 19.5%. In assay [3], the Potency is > 20.6 µM.

Consider `COc1cc([C@H]2c3cc4c(cc3[C@@H](O)[C@@H]3COC(=O)[C@H]23)OCO4)cc(OC)c1OC`, for which the Potency result in assay [5], in [7], in assay [8], in assay [11], in [12] and in [13] was “inactive” each time. Also, in assay [14], the Potency result is “inactive”. The activity change, negative = inhibition in assay [6] was -22.1% [at 38 µM]. Further, the activity, negative = inhibition was 16.9% in [2] (at 17.2 µM (top of the series)) and -4.5% in assay [2] (at 38 µM (top of the series)). In addition, the compound was classed as inactive in assay [9], in assay [15], in [16] and in assay [17]. Further, the Potency in assay [10] is 6.31 µM (active).

Take `Cc1nn(-c2ccccc2)c2c1C(c1ccc(F)cc1F)C(C#N)=C(N)O2` (configuration not stated): the activity change, negative = inhibition in [1] is 4.8%. In assay [3], the Potency was > 20.6 µM. In addition, in assay [4], the activation is -12.7%.

For the compound `Cc1cc(C)c(C#N)c(SCc2[nH]nc3c2C(c2ccccc2)C(C#N)=C(N)O3)n1` (configuration not stated), the activity change, negative = inhibition in [1] is -21.7%. Also, in [3], the Potency is > 20.6 µM. In [4], the activation was -8.62%.

On to `COc1cc(/C=C\C(=O)N2CCC=CC2=O)cc(OC)c1OC`, for which the Potency in assay [5] was 0.2 µM (active); in assay [3], > 20.6 µM; in assay [18], > 20.6 µM. Further, the activity change, negative = inhibition in [6] was -142% (active). In addition, the activity, negative = inhibition in assay [2] (setting [21]) was -101% (active). In addition, the Potency result in assay [7], in assay [8] and in assay [19] was “inactive” in each case.

Consider `CCN1CC=C2C(C#N)=C(N)C(C#N)(C#N)[C@H](c3cccc(OC)c3OC)[C@H]2C1`, for which the activity change, negative = inhibition in assay [1] is 9.63%. Besides, the Potency in assay [3] was > 20.6 µM; in assay [20] it was 29.1 µM (active).
